Bioassay records: PubChem BioAssay, National Center for Advancing Translational Sciences (NCATS)
Compounds with a hit are over-represented: about 10% of the library has one in this group of screens.
HP1b binding inh: HP1-beta chromodomain-methylated histone interaction inhibition; Potency, µM (top dose mostly 114 µM), without a hit: top-dose activity change, negative = inhibition, hits mostly inhibitors; AID 540317; P83916; AlphaScreen HP1-beta / biotin-H3K9me3 peptide binding; actives 0.56% (n = 390,000); note: potency is the fitted concentration of half-maximal effect; nearly all actives have a fitted effect of over 70% in size
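HP1-beta protein (50 nM final) preincubated 30 min at room temperature with biotinylated H3(1-18)K9me3 peptide (50 nM) in PBS pH 7.4, 0.01% Tween-20, then compound added for 30 min. AlphaScreen streptavidin donor/nickel chelate acceptor beads (10 ug/mL final), 30 min dark, luminescence read.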
G9a block: blocks human histone lysine methyltransferase G9a. Q96KQ7. G9a H3K9 monomethylation, AlphaScreen, 2 h. Potency, µM (highest dose often 102 µM), for the others: at the top dose activity, negative = inhibition, most hits filed as inhibitors. actives 8.8% (n = 350,000); note: potency is the fitted concentration of half-maximal effect; % is set by controls: 0 for no effect and ±100 for the full control effect; nearly all actives have a fitted effect of over 75% in size
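Step 1: enzyme (final 20 nM) with compound, 15 min RT. Step 2: substrate peptide 500 nM and SAM 20 uM, 2 h RT. Step 3: anti-H3K9me1 antibody and AlphaScreen beads, 10 min, then plate read.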
CtBP-E1A inh: blocks the CtBP interaction with E1A | AID 651724 | AlphaScreen GST-E1A/His-CtBP binding, 1536-well; stronger effect = lower value | actives 0.49% (n = 340,000) | activity change, % (concentration not given with the values); in the data active = activity change below about -65%; inconclusive = mostly about -30% to -63%; note: % is set by controls: 0 for no effect and ±100 for the full control effect
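GST-E1A and His-tagged CtBP (125 nM each as 5X stock) were preincubated with pin-transferred compound for 2 h at 37 °C in the dark, then glutathione donor and nickel acceptor beads were added for 1 h before AlphaScreen reading.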
BAZ2B inh: blocks human BAZ2B. Q9UIF8. AlphaScreen BAZ2B-H3K14Ac peptide displacement. Potency, µM (titrated, usually from 114 µM), without a hit: top-dose activity change, negative = inhibition, most hits filed as inhibitors. actives 4.4% (n = 360,000); note: potency is the fitted concentration of half-maximal effect; % is set by controls: 0 for no effect and ±100 for the full control effect; nearly all actives have a fitted effect of over 60% in size
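Compounds, titrated to a top concentration of 110 uM, were incubated 30 min at room temperature with preformed BAZ2B/acetyl-K14 H3 peptide complex (50 nM each). Proximity signal was measured by AlphaScreen after 20 min with beads.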
JMJD2A Tudor inh: inhibitors of human JMJD2A Tudor domain. O75164. AlphaScreen JMJD2A-Tudor / H3K4me3 peptide binding. Potency, µM (doses to about 114 µM), for the others: at the highest dose activity change, negative = inhibition, most hits filed as inhibitors. actives 4.4% (n = 390,000). AID 504339; note: potency is the fitted concentration of half-maximal effect; % is set by controls: 0 for no effect and ±100 for the full control effect; nearly all actives have a fitted effect of over 50% in size
Six1-Eya2 blk: Six1/Eya2 interaction inhibition. AlphaScreen GST-Six1/His-Eya2 binding, biochemical; stronger effect = lower value. activity change, % (no concentration beside the values). actives 0.56% (n = 360,000). AID 651725; in the data active = activity change below about -65%; inconclusive = mostly about -30% to -63%; note: % is set by controls: 0 for no effect and ±100 for the full control effect
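Homogeneous AlphaScreen proximity assay pairing GST-Six1 with His-tagged Eya2 (added as 5X mix: 250 nM and 500 nM) in 50 mM Tris pH 8.0, 300 mM NaCl, 1 mM TCEP. Glutathione donor and nickel acceptor beads; 1 h, 37 °C, dark.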
An asterisk follows results filed as active; ? = inconclusive; . = not tested or not shown; [ ] = another dose, or the depositor's remark. Unless noted, calls come from the whole dose curve; as a rule, active = well fitted inhibition curve with a large enough effect; inconclusive = small, poorly fitted or top-dose-only effect; inactive = no such curve, though single readings can be large or run the other way.

SMILES | HP1b binding inh | G9a block | CtBP-E1A inh | BAZ2B inh | JMJD2A Tudor inh | Six1-Eya2 blk
Cc1ccc(-c2csc(N3CCN(c4cc5c(cc4Cl)nc(-c4ccncc4)n5CCN4CCCCC4)CC3)n2)cc1 | -5% | 22µM* | . | ? | ? | -13
O=CNn1cnc2c(oc3nc(-c4ccccc4)cc(-c4ccco4)c32)c1=O | ? | 50µM* | 0 | -37% | ? | -2
O=C(O)c1cc(-c2ccc(/C=C3/SC(=S)N(Cc4ccccc4)C3=O)o2)ccc1Cl | ? | 13µM* | 2 | ? | 56µM* | -11
c1ccc2oc(-c3csc(N4CCOCC4)n3)cc2c1 | -5% | 40µM* | -5 | -31% | -16% | -11
CCOc1ccccc1N(CC(=O)Nc1ccc(OC)c(Cl)c1)S(=O)(=O)c1ccccc1 | 18% | -15%[59 µM] | . | 0% | -13% | .
CCc1ccc2c(c1)c(=O)c(S(=O)(=O)c1ccccc1)cn2CC(=O)Nc1cc(C)ccc1C | 50% | 0%[59 µM] | . | -6% | -7% | .
Cc1ccc(N(C(=O)CNC(=O)c2ccco2)C(C(=O)NC2CCCCC2)c2cccnc2)c(C)c1 (centres undefined) | ? | -8%[59 µM] | 0 | 1% | -6% | -8
CC(C(=O)NN)c1ccc([N+](=O)[O-])cc1 (centres undefined) | 31% | 6%[59 µM] | -6 | -15% | -5% | -9
COc1ccc(/C=N/n2c(COc3ccccc3)n[nH]c2=S)cc1OC | ? | 1.3µM* | 3 | -27% | 14µM* | -3
O=C(CN1C(=O)c2cccc([N+](=O)[O-])c2C1=O)OCC(=O)N1CCCCC1 | 26% | ? | -1 | 1% | -12% | 9
COc1ccc(NC(=O)CSc2nc(-c3ccc(OC)c(OC)c3)[nH]c2-c2ccc(C)cc2)cc1 | 47% | 14%[59 µM] | . | 12% | -23% | .
CCCCN(C(=O)C1CSC2(C)CCC(=O)N12)c1c(N)n(CC(C)C)c(=O)[nH]c1=O (centres undefined) | 13% | 0%[12.7 µM] | 13 | -1% | -11% | -10
O=C1CCc2cc(S(=O)(=O)Nc3ccncc3)ccc2N1 | . | . | . | . | -24% | .
Cc1ccc(NC(=O)C(=O)NCC(c2ccc3c(c2)OCO3)N2CCN(C)CC2)cc1C (centres undefined) | 11%[57 µM] | 3%[59 µM] | . | -1% | -11% | .
Cc1cn2c(nc(=O)c3cccnc32)s1 | 17% | 9%[59 µM] | 9 | 10% | -16% | ?
CC(=O)COc1nc2c(c(-c3ccco3)c1C#N)CCc1ccccc1-2 | 9% | 45µM* | 11 | -16% | 22% | 11
COc1ccc(Br)cc1/C=N/n1c(COc2ccccc2)n[nH]c1=S | 12% | 45µM* | 4 | 1% | -9% | 4
Cc1ccc(CCNC(=O)CN(c2ccc(C(C)C)cc2)S(=O)(=O)c2c(C)nn(C)c2C)cc1 | 32% | 1%[59 µM] | . | -5% | -16% | .
CC(C)CCN1NC2(CCCC(C)C2)NC1=S (centres undefined) | 34% | 22µM* | -4 | -17% | -5% | 0
O=C(O)C1=NN(c2cc(Cl)c(S(=O)(=O)O)cc2Cl)C(=O)C1 | -9%[57 µM] | . | -23 | . | 6.3µM* | ?
CC1CCN(c2oc(-c3ccc(COc4ccccc4)o3)nc2C#N)CC1 | -15% | 5µM* | . | ? | ? | .
Cc1ccc(S(=O)(=O)N2CCOCC2)cc1NC(=O)CNCc1ccccn1 | 83% | 1%[12.7 µM] | -94* | 32µM* | -12%[11.4 µM] | -69*
Cc1cc2oc(=O)cc(CN3CCCCC3)c2cc1C | 23% | -5% | -2 | 8% | -3% | 2
Cc1ccc(S(=O)(=O)N2[C@@H](c3ccccc3F)C(C(=O)O)=CC[C@H]2c2ccc(Cl)c(Cl)c2)cc1 | 27% | -28%[2.33 µM] | 2 | 71µM* | -19% | -4
CN1CCN(c2nc3c(c(=O)[nH]c(=O)n3C)n2CCCSc2nnnn2-c2ccccc2)CC1 | 24% | 25µM* | 1 | -16% | -9% | -2
SMILES | HP1b binding inh | G9a block | CtBP-E1A inh | BAZ2B inh | JMJD2A Tudor inh | Six1-Eya2 blk
O=[N+]([O-])c1cccc2ccc(/C=C/c3ccc(C(F)(F)F)cc3)nc12 | -20% | 35µM* | -9 | -6% | ? | -17
Nc1ccc(Cc2nc3cc4ccccc4cc3[nH]2)cc1 | 5% | -22%[59 µM] | 8 | -36% | ? | -12
COc1cccc([C@H]2Nc3ccc(S(=O)(=O)Nc4cc(C)ccc4C)cc3[C@H]3C=CC[C@H]32)c1 | 7% | 13µM* | . | -32% | -34% | .
CC(C)(C)OC(=O)N1CCCN(C(c2cc3ccccc3o2)c2nnnn2C(C)(C)C)CC1 (centres undefined) | . | . | 0 | . | . | -11
C=CCn1c(=N)n(CC(=O)c2cccc([N+](=O)[O-])c2)c2ccccc21 | 8% | . | 3 | ? | -16% | 0
CCc1c(C)sc(NC(=O)CN2CCN(C(=O)c3ccco3)CC2)c1C(=O)OC | -14% | 79µM* | -7 | ? | ? | -8
COc1ccc(CCCc2n[nH]c(=S)o2)cc1C | 51% | 8.9µM* | 8 | -23% | -10% | -1
CCC1CN(C(=O)N2CCC(C(=O)NCc3cccc(C)c3)CC2)c2ccccc2O1 (centres undefined) | -3% | -4%[59 µM] | . | -4% | -16% | .
Cc1cccc(N=C2NC(=O)/C(=C/C=C/c3ccco3)S2)c1 | ? | 14µM* | -4 | 35µM* | 18µM* | ?
Cc1cc(C)c(NC(=O)c2sc3nc(C)[nH]c(=O)c3c2C)c(C)c1 | . | 1% | . | 0% | . | .
Cc1ccc(NC(=O)CCC(=O)NCCO)cc1 | 28% | 1% | 0 | 9% | 2% | -1
CCCCc1nc2ccccc2c(NC(=O)CN(CC)CC)c1CCC | ? | 32µM* | -1 | 56µM* | 28µM* | -2
CCOc1nc2cccc(C(=O)OC(C)OC(=O)OC3CCCCC3)c2n1Cc1ccc(-c2ccccc2-c2nn[nH]n2)cc1 (centres undefined) | . | -6%[2.33 µM] | . | . | . | .
CC(=O)c1ccc(Cc2ccc(C(C)=O)cc2)cc1 | 37% | 26% | 11 | 22% | 1% | -3
CCOc1cc(/C=C2/C(=O)N(c3ccccc3)N=C2C)ccc1OC(=O)c1ccco1 | -21% | ? | 1 | 45µM* | 56µM* | -3
CCOc1ccc(Cc2nnc(SCC(=O)Nc3c(C)cccc3C)[nH]c2=O)cc1 | 13% | 3% | -22 | -1% | 1% | -1
C/C(=N\Nc1ccc(C(=O)O)cc1)c1ccc(S(=O)(=O)NCc2ccco2)cc1 | 33% | ? | 0 | -39% | -21% | 12
Cc1c(NC(=O)c2ccc(Cl)cc2)cc(C(C)C)c(O)c1S(=O)(=O)c1ccc(Cl)cc1 | 10% | -2%[59 µM] | . | -9% | -15% | .
COc1ccc(C(=O)NNc2ncnc3c2cnn3-c2ccc(C)c(Cl)c2)cc1 | 28% | 14%[59 µM] | . | 0% | -20% | .
